This is a sample that favours compounds with a hit; in the whole collection about 2.9% have one here.
A549 tox – kills or reduces viability of A549 cells in Nrf2 counter-screen; Potency, µM (titrated, usually from 46 µM), actives largely listed as inhibitors; 390,000 tested, 0.16% active; AID 504648; A549 ARE-Fluc cells, CellTiter-Fluor viability, 18-24 h
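A549 ARE_Fluc cells in 5% FBS OPTI-MEM were exposed to compounds in concentration-response for 18-24 h at 37 deg C. Viability was read by CellTiter-Fluor fluorescence (Ex 405/Em 525) after 30 min, before the luciferase read.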
ATXN viability – cell viability loss in ATXN counter-screen; Potency, µM (titrated, usually from 56.7 µM), usual class: cytotoxic; 400,000 tested, 0.49% active; S2 cells (HEK-293 line with an ATXN2-luciferase reporter) viability, CellTiter-Fluor protease fluorescence, 24 h; AID 651635; also: nearly all actives have a fitted effect of over 40% in size
Nrf2 inh – blocks Nrf2 signaling | AID 504444 | 360,000 tested, 2.1% active | A549 ARE-Fluc reporter, luciferase luminescence, 18-24 h | Potency, µM (highest dose often 46 µM), actives largely listed as inhibitors; also: nearly all actives have a fitted effect of over 60% in size
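Quantitative HTS in A549 cells stably bearing an antioxidant response element-firefly luciferase construct. Inhibition of Nrf2-driven transcription was scored by luminescence after 18-24 h of compound exposure at 37 °C.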
Nrf2 activator – activates Nrf2 signaling | AREc32 ARE-luciferase reporter (MCF7-derived line), luminescence, 24 h | Potency, µM (top dose mostly 46.1 µM), hits mostly activators | 410,000 tested, 0.31% active | AID 624171; also: nearly all actives have a fitted effect of over 65% in size
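AREc32_Fluc, 1000 cells/well, OPTI-MEM + 5% FBS, o/n 37 deg C 5% CO2; 23 nL cpd by pin tool, 24 hr; Steady-Glo 30 min RT, luminescence.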
ATXN2 expr inh – ATXN2 expression inhibition; HEK-293 ATXN2-luciferase reporter, luminescence, 24 h; Potency, µM (top dose mostly 57 µM), hits mostly inhibitors; 360,000 tested, 0.72% active; AID 1745845; also: nearly all actives have a fitted effect of over 55% in size
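ATXN2-luciferase reporter cells (luciferase flanked by upstream and downstream ATXN2 gene portions) were treated 24 h at 37 °C with compounds at up to 57 uM. SteadyGlo luminescence gave expression; GF-AFC fluorescence gave viability.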
A number is an active result; 0 = inactive; ? = inconclusive; - = no result shown. Calls follow the shape of the dose curve; as a rule, active = well fitted curve in the direction sought with a large enough effect; inconclusive = small, poorly fitted or top-dose-only effect, or another doubt; inactive = no such curve, though single readings can be large; an effect the other way counts as inactive or inconclusive.

SMILES	A549 tox	ATXN viability	Nrf2 inh	Nrf2 activator	ATXN2 expr inh
COc1ccc(CN(Cc2ccco2)C(=O)COc2ccc(Cl)cc2C)cc1	0	-	0	0	-
COc1cc(/C=N/N=C(N)N)ccc1OCc1ccc(Cl)cc1	0	0	?	0	?
CN(CC(=O)NCCc1ccc(S(N)(=O)=O)cc1)Cc1ccc(Cl)cc1Cl	0	0	18µM	0	0
O=C1CN(C(=O)COC(=O)/C=C/c2ccco2)c2ccccc2N1	0	0	0	12.6µM	0
CCOc1cccc(CNc2ccc(O)cc2)c1OCc1ccc(Cl)cc1Cl	0	?	-	0	?
COc1ccc(-c2cc3nc(CCl)[nH]c(=O)c3s2)cc1	0	0	?	0	13µM
C=CC(=O)N1C/C(=C/c2ccc(Cl)cc2)C(=O)/C(=C\c2ccc(Cl)cc2)C1	23µM	0.89µM	?	0	2.8µM
Cc1nc2ccc(C(=O)NCC3CCC4(CCN(Cc5cccnc5)CC4)O3)cc2nc1C (configuration not stated)	-	0	-	-	-
O=C(NNc1ncnc2sccc12)c1ccc(Cl)cc1	0	0	?	0	0
COc1cc(OC)c(NC(=O)c2ccc(F)cc2)cc1Cl	0	0	?	0	0
CCCCCCn1c(C)nc2c(c1=O)c1nc3ccccc3nc1n2/N=C/c1ccco1	?	?	23µM	0	?
O=C1C2C3C=CC(C3)C2C(=O)N1CCCCCCN1C(=O)C2C3C=CC(C3)C2C1=O (configuration not stated)	0	0	15µM	0	-
COc1cc(-c2cc3nc(NCc4cccs4)ccn3n2)cc(OC)c1OC	-	?	-	0	?
Cc1ccc(N=c2oc3cc(O)ccc3cc2C(N)=O)cc1	0	-	21µM	0	0
CCOC(=O)c1sc(=S)n(C)c1NC(=O)c1ccc(F)cc1	0	0	23.1µM	0	0
Cc1ccc(CNC(=O)c2cc(S(=O)(=O)N3CCCCC3)ccc2N2CCOCC2)cc1	?	0	21µM	0	0
O=C1c2ccccc2NC(c2ccccc2O)N1Cc1ccccc1 (configuration not stated)	0	-	0	-	-
FC(F)(F)c1cc(-c2ccccc2)nc(N2CCCCCC2)n1	0	0	-	0	0
Cc1ccc(-n2nnnc2-c2cnc3ccc(Cl)cc3c2-c2ccccc2)cc1	0	0	?	0	0
O=C(CCc1ccccc1)NC(NC(=S)Nc1ccc(Cl)cc1)C(Cl)(Cl)Cl (configuration not stated)	?	-	15µM	0	32µM
CC(=O)c1cc2ccccc2s1	-	0	-	-	0
Cc1cc(NC(=O)CCc2nc3cccnc3n2-c2ccccc2)ccc1Br	0	?	?	0	?
CC(=C/c1ccccc1)/C=N/NC(=O)c1nnn(-c2nonc2N)c1CN1CCC(C)CC1	0	?	0	0	0
Cc1cccc(C)c1NC(=O)c1cc(S(=O)(=O)N2CCc3ccccc32)cn1C	0	0	0	0	0
O=C(Nc1cccnc1)c1ccc(CN2CCc3ccccc3C2)cc1	0	0	13µM	0	0
SMILES	A549 tox	ATXN viability	Nrf2 inh	Nrf2 activator	ATXN2 expr inh
COC(=O)c1ccc(C(=O)NCC2Cc3cc(F)cc(-c4cncnc4)c3O2)cc1 (configuration not stated)	-	0	-	-	-
O=C(NC1CCCCC1)c1ccc2ccccc2c1	-	0	-	0	-
CCCCCCC(=O)N/N=C/c1ccc(Br)cc1	0	?	0	0	0
CC(C)=CCc1c2c(c3occ(-c4ccc(O)c(O)c4)c(=O)c3c1O)C=CC(C)(C)O2	?	?	?	0	22.4µM
Cc1cc([N+](=O)[O-])ccc1NCc1ccccc1	?	0	18µM	0	0
COc1ccc([S+](=O)([O-])N2CCN([S+](=O)([O-])c3ccc4c(c3)OCCO4)CC2)c(OC)c1	0	-	0	-	-
COc1ccc(CCNC(=O)c2ccc(-c3ccc([N+](=O)[O-])cc3)o2)cc1OC	0	0	26µM	0	0
COc1cccc(C2c3c(ncn(-c4ccc(Br)cc4)c3=N)Oc3ccc4ccccc4c32)c1 (configuration not stated)	0	-	0	-	-
N#C/C(=C/c1ccccc1[N+](=O)[O-])c1nc(C2CC2)cs1	0	?	?	11µM	?
O=C(CNC(=O)c1ccccc1Cl)OC(C(=O)Nc1cc(C(F)(F)F)ccc1Cl)c1ccccc1 (configuration not stated)	0	-	0	-	-
CC(C)(O)CC[C@@H](O)[C@](C)(O)[C@H]1CC[C@@]2(O)C3=CC(=O)[C@@H]4C[C@@H](O)[C@@H](O)C[C@]4(C)[C@@H]3CC[C@]12C	-	-	-	-	0
CC[C@]12c3[nH]c4ccc(Cl)cc4c3CCN1C(=O)[C@@H](CC(=O)NCC13CC4CC(CC(C4)C1)C3)C[C@@H]2C(=O)N1CCN(C(=O)c2ccco2)CC1	?	?	?	0	25.1µM
COc1ccc2cc(C=O)ccc2c1	-	0	-	-	0
CC(C)C[C@@H](CN1CCC[C@@H]1CN1C(=S)NC[C@@H]1Cc1ccccc1)N1C[C@H](Cc2ccc(O)cc2)N(CC2CCCCCC2)C1=S	-	14µM	-	0	22µM
COc1cc(NC(=O)Cn2nc(C(F)(F)F)c(Br)c2C)cc([N+](=O)[O-])c1	?	0	23µM	0	?
Cc1ccc(S(=O)(=O)N(Cc2ccccc2)c2ccccc2C(=O)Nc2ccccc2C(=O)NCc2ccco2)cc1	0	0	0	0	0
CCn1c(=O)c2cc(C(=O)N3CCN(c4cccc(OC)c4)CC3)sc2c2ccccc21	0	-	?	0	-
CCCc1nc(SCC(=O)N2CCc3ccccc3C2)c2ccccc2n1	?	0	23µM	0	?
CN(CC(=O)Nc1ccc(Cl)c(C(F)(F)F)c1)C(=O)c1ccc(S(=O)(=O)N2CCOCC2)cc1	0	?	?	0	?
CCOc1ccc(NC(=O)c2ccc(OC)cc2)cc1	0	0	?	0	0
C[C@@H]1CCCCO[C@H](CN(C)Cc2ccc(C(F)(F)F)cc2)[C@H](C)CN([C@@H](C)CO)C(=O)c2cc(NC(=O)Cc3ccccc3)ccc2O1	-	13µM	-	0	0
O=C(c1ccccc1-n1cccn1)N1CCOc2ccc(CN3CCOCC3)cc2C1	-	0	-	-	-
CCOc1ccccc1NC(=O)C1CCN(S(=O)(=O)c2c(C)noc2/C=C/c2ccco2)CC1	0	-	0	0	-
CN1CCCCCC1C(=O)NCC1Cc2cc(-c3cnccn3)ccc2O1 (configuration not stated)	-	0	-	-	-
